This is an account of results in PubChem BioAssay (EPA / NIEHS).

Where “and” joins values, the source holds several entries; their conditions need not be identical. Identical values can stand only once. Records with an inconclusive call do not appear. More than one record can exist for a structure, and the calls need not agree. Calls of active or inactive are those of the source. How the source made its calls, unless noted: active means hit-call score of the fitted dose curve at least 0.9, where 1 is the maximum; inactive means score below 0.9.

The target in test [1] is human RAR-related Orphan Receptor gamma (RORg), RORC (gene 6097) (UniProt P51449). Nature of the test: ATG_RORg_TRANS: Attagene TRANS-FACTORIAL HepG2 Assay for human RAR-related Orphan Receptor gamma (RORg) (AID 2283011; active means hit-call score of the fitted dose curve at least 0.9, where 1 is the maximum). An outline of the steps: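 Activity is scored as increase in GAL4-UAS reporter mRNA over DMSO, detected by fluorescent RT-PCR and capillary electrophoresis in HepG2 cells transiently expressing a RORg-Gal4 chimera, 24 h after dosing.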

Test [2] deals with human Retinoid X Receptor beta (RXRb), RXRB (gene 6257) (UniProt P28702). Nature of the test: ATG_RXRb_TRANS: Attagene TRANS-FACTORIAL HepG2 Assay for human Retinoid X Receptor beta (RXRb) (AID 2283013; active means hit-call score of the fitted dose curve at least 0.9, where 1 is the maximum). An outline of the steps: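 Multiplexed TRANS reporter assay in HepG2; 24 h dosing; reporter mRNA by RT-PCR/CE fluorescence; gain-of-signal relative to DMSO.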
Read-out in test [3]: E-selectin (Homo sapiens) (UniProt P16581)
Nature of the test: BSK_3C_Eselectin: BioMAP Diversity Plus: 3C Assay for Eselectin Biomarker Activity (AID 2283015).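 On outcome: cell surface E-selectin protein quantified by ELISA 24 h after dosing.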 The note with it: primary human endothelial cells (HUVEC); actives raise or lower the signal. An outline of the steps:
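Human vascular endothelium from umbilical vein is exposed to test chemicals for 24 h. E-selectin levels are read by ELISA and compared with DMSO controls.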

Read-out in test [4]: Interleukin-1 alpha (IL1a), IL1A (gene 3552)
The test can be described thus: BSK_BE3C_IL1a: BioMAP Diversity Plus: BE3C Assay for Interleukin-1 alpha (IL1a) Biomarker Activity (AID 2283016). As to conditions: primary human bronchial epithelial cells; actives raise or lower the signal. In short, it runs like this: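 Cultures of primary human bronchial epithelial cells receive test chemical. After 24 h, IL-1a is quantified by ELISA, while parallel wells are fixed in TCA and SRB-stained for total protein. Changes in either direction are fitted relative to DMSO.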

Read-out in test [5]: Monocyte Chemoattractant Protein-1 (MCP1), CCL2 (gene 6347)
The test can be described thus: BSK_3C_MCP1: BioMAP Diversity Plus: 3C Assay for Monocyte Chemoattractant Protein-1 (MCP1) Biomarker Activity (AID 2283017). The note with it: primary human endothelial cells (HUVEC); actives raise or lower the signal. In short, it runs like this:
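Endothelial cells from human umbilical vein are dosed with chemical, cultured 24 h, then assayed for MCP-1 by ELISA; both increases and decreases are modelled against DMSO controls.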

Read-out in test [6]: Monocyte Chemoattractant Protein-1 (MCP1), CCL2 (gene 6347)
Nature of the test: BSK_4H_MCP1: BioMAP Diversity Plus: 4H Assay for Monocyte Chemoattractant Protein-1 (MCP1) Biomarker Activity (AID 2283018). As to conditions: primary human endothelial cells (HUVEC); actives raise or lower the signal. An outline of the steps: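 Readout: MCP-1 ELISA on compound-treated HUVEC, sampled 24 h post-dosing. Baseline and negative control DMSO; bidirectional fit. Overt toxicity checked alongside by sulforhodamine B protein staining at time of biomarker measurement.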

Read-out in test [7]: Human Leukocyte Antigen - DR isotype (HLADR), HLA-DRA (gene 3122)
Nature of the test: BSK_3C_HLADR: BioMAP Diversity Plus: 3C Assay for Human Leukocyte Antigen - DR isotype (HLADR) Biomarker Activity (AID 2283019).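 On outcome: ELISA of cell-surface HLA-DR on HUVEC 24 h after dosing.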 The note with it: primary human endothelial cells (HUVEC); actives raise or lower the signal. In short, it runs like this:
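Endothelial cells from human umbilical vein are treated with test chemical; after 24 h, HLA-DR levels are measured by ELISA. Data are fitted in both directions using DMSO as the baseline.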

Read-out in test [8]: Interleukin-8 (IL8), CXCL8 (gene 3576)
Nature of the test: BSK_3C_IL8: BioMAP Diversity Plus: 3C Assay for Interleukin-8 (IL8) Biomarker Activity (AID 2283020). The note with it: primary human endothelial cells (HUVEC); actives raise or lower the signal. In short, it runs like this: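 Human vascular endothelial cells (umbilical vein) in the 3C system; IL-8 level detected by ELISA at 24 h post-dose, with DMSO as baseline.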

The target in test [9] is Retinoic acid receptor RXR-alpha (Homo sapiens) (UniProt P19793). The test can be described thus: ATG_RXRa_TRANS: Attagene TRANS-FACTORIAL HepG2 Assay for human Retinoid X Receptor alpha (RXRa) (AID 2283012; active means hit-call score of the fitted dose curve at least 0.9, where 1 is the maximum). An outline of the steps: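 Cells (HepG2) carried transiently transfected GAL4-responsive reporter units. Following a 24 h chemical incubation, reporter mRNA induction was read via RT-PCR fragment analysis; DMSO served as negative control and baseline.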

Test [10] deals with human Thyroid Receptor alpha (THRa1), THRA (gene 7067) (UniProt P10827). Nature of the test: ATG_THRa1_TRANS: Attagene TRANS-FACTORIAL HepG2 Assay for human Thyroid Receptor alpha (THRa1) (AID 2283014; active means hit-call score of the fitted dose curve at least 0.9, where 1 is the maximum). An outline of the steps: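 First, HepG2 cells receive multiple GAL4-UAS reporter units and the chimeric receptor. They are then dosed for 24 h, after which RNA is reverse-transcribed, amplified, labelled, HpaI-cut and sized by capillary electrophoresis; gain relative to DMSO is scored.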
human Thyroid Receptor alpha (THRa1), THRA (gene 7067), sequence (P10827 whole entry, looked up, the tested form may be a part): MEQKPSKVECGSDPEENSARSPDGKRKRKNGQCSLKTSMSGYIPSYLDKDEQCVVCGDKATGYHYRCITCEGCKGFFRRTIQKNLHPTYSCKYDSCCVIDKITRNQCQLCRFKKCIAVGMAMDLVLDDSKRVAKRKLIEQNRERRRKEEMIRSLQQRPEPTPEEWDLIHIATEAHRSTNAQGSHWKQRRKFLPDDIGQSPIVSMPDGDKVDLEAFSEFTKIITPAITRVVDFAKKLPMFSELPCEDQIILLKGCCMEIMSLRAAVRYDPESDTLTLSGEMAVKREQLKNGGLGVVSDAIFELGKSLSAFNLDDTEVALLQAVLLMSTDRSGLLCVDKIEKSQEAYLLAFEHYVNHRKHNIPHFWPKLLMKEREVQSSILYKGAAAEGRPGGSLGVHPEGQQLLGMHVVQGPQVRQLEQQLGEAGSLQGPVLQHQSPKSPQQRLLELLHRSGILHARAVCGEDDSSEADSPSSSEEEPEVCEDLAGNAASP

human RAR-related Orphan Receptor gamma (RORg), RORC (gene 6097), sequence (P51449 whole entry, looked up, the tested form may be a part): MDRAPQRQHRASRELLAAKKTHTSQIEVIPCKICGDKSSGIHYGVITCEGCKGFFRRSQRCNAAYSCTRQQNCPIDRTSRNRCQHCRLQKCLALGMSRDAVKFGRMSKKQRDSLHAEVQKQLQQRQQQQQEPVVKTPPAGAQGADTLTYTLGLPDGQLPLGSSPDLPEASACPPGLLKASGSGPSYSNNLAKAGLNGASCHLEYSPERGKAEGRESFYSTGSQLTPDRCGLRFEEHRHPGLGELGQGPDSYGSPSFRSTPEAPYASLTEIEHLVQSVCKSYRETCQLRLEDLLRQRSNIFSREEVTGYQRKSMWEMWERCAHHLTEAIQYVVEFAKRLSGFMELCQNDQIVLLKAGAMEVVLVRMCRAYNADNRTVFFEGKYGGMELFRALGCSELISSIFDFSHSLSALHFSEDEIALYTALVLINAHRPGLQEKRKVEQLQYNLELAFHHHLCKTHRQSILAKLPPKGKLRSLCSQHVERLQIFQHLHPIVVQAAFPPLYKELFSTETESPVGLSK
human Retinoid X Receptor beta (RXRb), RXRB (gene 6257), sequence (P28702 whole entry, looked up): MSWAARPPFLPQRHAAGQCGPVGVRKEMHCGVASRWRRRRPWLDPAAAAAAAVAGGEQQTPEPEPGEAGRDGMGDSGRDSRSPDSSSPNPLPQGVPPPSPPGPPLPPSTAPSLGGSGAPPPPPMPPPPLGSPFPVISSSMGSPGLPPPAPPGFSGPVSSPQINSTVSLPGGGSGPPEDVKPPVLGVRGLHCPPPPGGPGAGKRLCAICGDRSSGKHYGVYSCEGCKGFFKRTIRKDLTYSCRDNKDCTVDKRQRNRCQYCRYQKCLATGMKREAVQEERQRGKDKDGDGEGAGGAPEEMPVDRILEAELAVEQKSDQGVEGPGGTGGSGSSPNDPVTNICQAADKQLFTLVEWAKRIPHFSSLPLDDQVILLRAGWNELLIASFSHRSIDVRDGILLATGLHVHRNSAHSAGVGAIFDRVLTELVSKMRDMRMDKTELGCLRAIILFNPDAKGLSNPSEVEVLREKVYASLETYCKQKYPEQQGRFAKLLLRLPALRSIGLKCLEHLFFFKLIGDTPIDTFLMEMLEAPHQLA
E-selectin (Homo sapiens), sequence (P16581 whole entry, looked up): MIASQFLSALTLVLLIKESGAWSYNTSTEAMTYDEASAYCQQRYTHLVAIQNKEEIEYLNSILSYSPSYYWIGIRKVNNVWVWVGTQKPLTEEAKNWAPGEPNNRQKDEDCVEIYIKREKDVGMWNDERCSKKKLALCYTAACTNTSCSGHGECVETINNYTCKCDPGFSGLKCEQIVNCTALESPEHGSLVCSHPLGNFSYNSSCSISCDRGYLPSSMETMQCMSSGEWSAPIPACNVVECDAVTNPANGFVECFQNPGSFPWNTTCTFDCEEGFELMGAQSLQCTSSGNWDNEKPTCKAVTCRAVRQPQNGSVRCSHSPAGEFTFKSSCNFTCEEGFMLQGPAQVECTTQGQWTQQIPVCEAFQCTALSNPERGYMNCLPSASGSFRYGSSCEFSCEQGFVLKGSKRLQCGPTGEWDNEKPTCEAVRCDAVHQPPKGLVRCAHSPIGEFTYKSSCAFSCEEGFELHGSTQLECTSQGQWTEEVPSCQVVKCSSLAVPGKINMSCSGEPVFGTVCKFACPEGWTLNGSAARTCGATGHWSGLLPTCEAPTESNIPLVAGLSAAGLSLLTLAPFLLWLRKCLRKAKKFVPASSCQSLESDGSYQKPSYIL
Retinoic acid receptor RXR-alpha (Homo sapiens), sequence (P19793 whole entry, looked up, the tested form may be a part): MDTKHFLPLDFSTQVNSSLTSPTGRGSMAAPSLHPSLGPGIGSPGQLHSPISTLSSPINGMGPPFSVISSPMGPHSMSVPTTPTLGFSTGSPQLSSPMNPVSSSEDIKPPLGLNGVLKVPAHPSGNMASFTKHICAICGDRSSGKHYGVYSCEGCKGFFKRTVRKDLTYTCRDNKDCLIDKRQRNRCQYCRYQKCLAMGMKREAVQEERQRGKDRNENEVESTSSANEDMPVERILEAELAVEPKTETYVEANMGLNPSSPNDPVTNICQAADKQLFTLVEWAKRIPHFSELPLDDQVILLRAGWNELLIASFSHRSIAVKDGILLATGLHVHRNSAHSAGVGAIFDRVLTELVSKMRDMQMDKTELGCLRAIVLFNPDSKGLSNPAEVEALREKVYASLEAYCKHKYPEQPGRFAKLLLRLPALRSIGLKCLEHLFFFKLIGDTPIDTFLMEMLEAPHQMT

As to `O=NN(c1ccccc1)c1ccccc1`, the molecule was classed as inactive in [1], in test [3], in test [4], in test [5], in test [6] and in test [7]. Also, in test [8], the outcome was inactive. In addition, the AC50 in [2] was 52.2 µM (active).
For `CCOC(=O)C(O)(c1ccc(Cl)cc1)c1ccc(Cl)cc1`, the molecule was classed as inactive in test [9], in test [2], in [10] and in test [4]. Moreover, the AC50 in test [3] is 32 µM (active); in test [5], 31 µM (active); in test [6], 25.3 µM (active); in test [7], 31.3 µM (active); in test [8], 31.1 µM (active).
On to `C1CC2OC2CC1C1CO1` (stereo not given), for which the molecule was classed as inactive in test [1], in test [3], in test [4], in test [5], in [6] and in [7]. The outcome in [8] was inactive.
Regarding `c1cc2ccc3cccc4ccc(c1)c2c34`, the outcome in [9], in test [10], in test [3], in test [4], in test [5] and in test [6] was inactive. Besides, the outcome in test [7] and in test [8] was inactive. Besides, in test [2], the AC50 was 41.4 µM (active).
Take `CCC(=O)O[C@H]1CC[C@H]2[C@@H]3CCC4=CC(=O)CC[C@]4(C)[C@H]3CC[C@]12C`: the molecule was called inactive in test [1], in test [9], in test [2], in [10] and in [4]. Besides, the AC50 in test [3] was 32.6 µM (active); in [5] it was 29 µM (active); in test [6], 31.8 µM (active); in [7] it was 33.9 µM (active); in test [8], 27.3 µM (active).
For `CCOP(=S)(OCC)SCSC(C)(C)C`, the call in test [9], in [10], in test [3], in test [4], in test [5] and in [6] was inactive. For the same molecule, the result in test [8] was inactive. Further, the AC50 in test [2] is 25.7 µM (active) and 24.6 µM (active); in test [7], 32.5 µM (active).
In the case of `C[C@]12CCC(=O)C=C1CC[C@@H]1[C@@H]2CC[C@]2(C)C(=O)CC[C@@H]12`, the outcome in [1], in test [9], in test [2], in test [10], in test [3] and in test [4] was inactive. The result in test [5], in [6], in test [7] and in test [8] was inactive.
Consider `O=S(=O)(O)C(F)(F)C(F)(F)C(F)(F)C(F)(F)C(F)(F)C(F)(F)F`, for which the molecule was called inactive in [1], in test [9], in test [2], in test [3], in [4] and in test [5]. Further, the outcome in test [6], in test [7] and in test [8] was inactive.
Consider `CO/C=C(/C(=O)OC)c1ccccc1COc1cccc(C(F)(F)F)n1`, for which the call in [9], in test [10], in test [4] and in test [6] was inactive. The AC50 in test [2] was 13.2 µM (active); in [3] it was 7.64 µM (active); in [5], 7.3 µM (active); in test [7] it was 9.84 µM (active); in test [8], 10.1 µM (active).
With `OCC(O)CO`, the molecule was classed as inactive in test [1], in test [9] and in test [2].
For the molecule `CN(C)CCO`, the molecule was classed as inactive in test [1], in test [9], in [2], in test [10], in test [3] and in [4]. In addition, the result in [5], in test [6], in [7] and in test [8] was inactive.
For `N#Cc1ccc(N(CC(N)=O)CC(F)(F)F)cc1C(F)(F)F`, the molecule was classed as inactive in test [1], in test [9], in test [3], in [4], in test [5] and in test [6]. In addition, the result in test [7] and in test [8] was inactive.
In the case of `NS(=O)(=O)C(F)(F)C(F)(F)C(F)(F)C(F)(F)C(F)(F)C(F)(F)C(F)(F)C(F)(F)F`, the call in test [1], in [9], in test [2], in [10] and in test [4] was inactive. The AC50 is 32.5 µM (active) and 56.3 µM (active) and 49.4 µM (active) in test [3]; 43.9 µM (active) and 42.4 µM (active) in test [4]; 34.4 µM (active) and 47.7 µM (active) and 48.9 µM (active) in [5]; 24.8 µM (active) and 37.8 µM (active) and 11.1 µM (active) in [6]; 27.1 µM (active) and 42.6 µM (active) and 44.3 µM (active) in [7]; 32.8 µM (active) and 47.7 µM (active) and 53.4 µM (active) in [8].
`CC(C)(O)C(=O)Nc1ccc([N+](=O)[O-])c(C(F)(F)F)c1`: the molecule was called inactive in [1], in test [9], in test [2], in test [10], in test [3] and in test [4]. Further, the outcome in test [5], in test [6], in [7] and in test [8] was inactive. Further, in [2], the AC50 was 22.8 µM (active) and 28.1 µM (active) and 15.6 µM (active).
For `CCC(C)(CC)c1cc(NC(=O)c2c(OC)cccc2OC)on1`, the call in [1], in test [2], in [3], in [4], in test [5] and in test [6] was inactive. Moreover, the result in test [7] and in test [8] was inactive.
With `Sc1ccccc1`, the result in test [1], in test [2], in test [10], in [3], in test [4] and in test [5] was inactive. Moreover, the result in [6], in test [7] and in test [8] was inactive.
